We go through 38 compounds from the supplement of paper PMC3842684.

The subject of one assay is P. falciparum NF54-pfs16-GFP early (I-III) stage gametocytes. The experiment in a line: relative % inhibition of viable gametocyte number; higher = more gametocytocidal. The note with it: 5 µM; stage: early (I-III) gametocyte; incubation 72 h. The method, boiled down:
(§1)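 Viable gametocytes were counted by confocal imaging as elongated GFP objects carrying MitoTracker Red signal above a cut-off, after 72 h of compound exposure (5 or 0.5 µM) at 37°C in 5% CO2 and 5% O2 and overnight staining. The NF54 pfs16-GFP gametocytes had been magnet-isolated at early (I/IIa, day 2) or late (day 8) stage and plated at 10% parasitaemia, 0.1% haematocrit in 384-well poly-D-lysine imaging plates. Relative inhibition was normalised to vehicle and positive-control wells within each plate.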
For `Cc1cccc(N2C(=O)C3C(C2=O)C2(c4ccccc4)C(=O)C3(c3ccccc3)C(c3ccc4c(c3)OCO4)=C2c2ccc3c(c2)OCO3)c1` (stereo not drawn), the relative % inhibition was determined as 66.1%.
Turning to `COc1ccccc1N1C(=N)SC(=Cc2ccc(OCc3ccccc3F)cc2)C1=O`, the relative % inhibition turned out to be 25.8%.
Same read-out and setting: for `Oc1c2c(nc3cc(-c4ccccc4)nn13)CCCC2` the value was -0.467%; for `CC(=O)Nc1nnc(SCc2c(C)cc(C(C)(C)C)cc2C)s1`, 19.8%; for `CCOc1ccccc1CNC(=O)C1c2ccccc2C(=O)N(CC(C)C)C1c1cccs1` (stereo not drawn), 54.1%.
Same read-out and setting: in the case of `CCN(CC)CCn1c(=N)n(CC(O)c2ccc(Cl)c(Cl)c2)c2ccccc21` (stereo not drawn) it was 61.8%; in that of `CCN(CC)CCNc1ncnc2c1[nH]c1ccc(Cl)cc12`, 79.1%; in that of `O=C(CSc1ccc2nnc(-c3cccc(F)c3)n2n1)Nc1ccc2c(c1)OCO2`, 1.63%.
For the compound `Cc1cc(C)cc(Nc2cc(C)nc3nc(C(F)(F)F)nn23)c1`, the relative % inhibition came to 10%.
The same measure, in the same setting: in the case of `O=C(O)C1Cc2c([nH]c3ccccc23)C(c2ccc(Cl)cc2Cl)N1` (stereo not drawn) it was -20.9%; in that of `O=C(Nc1ccc(Br)cc1)Nc1cccc(Cl)c1`, 26.8%.
Regarding `O=C1c2ccccc2-c2nnc(-c3ccc(Br)cc3)cc21`, the relative % inhibition is 10%.
On the same count and under the same terms, for `COc1ccccc1N=C1C(=O)c2ccccc2C(O)=C1N1CCCCC1` the value was 44.6%.
The same measure, in the same setting: in the case of `CC(C)CCNCC(O)Cn1c2ccccc2c2ccccc21` (stereo not drawn) it was 102%; in that of `CCCCCCC(O)(c1ccc(F)cc1)C(CN1CCOCC1)c1ccccc1` (stereo not drawn), 47.2%; in that of `CCOC(=O)C1=C(c2ccccc2)N=c2sc(=Cc3cc(C)n(-c4ccc(F)cc4)c3C)c(=O)n2C1c1cccc(OC)c1OC` (stereo not drawn), 96.5%.
The same measure, in the same setting: in the case of `CN(C)c1ccc(-c2nc3cc(N)ccc3[nH]2)cc1` it was 18.8%.
Consider `CCCc1c(C)nc2ccccc2c1O`, for which the relative % inhibition turned out to be 15.7%.
The same measure, in the same setting: for `CCN(CC)CCCNc1nc(-c2ccc(Cl)cc2)nc2ccccc12` the value was 96.5%; for `Cc1ccc(Nc2nc(-c3ccccn3)cs2)cc1`, 93.5%.

The test system of another assay is P. falciparum NF54-pfs16-GFP late (IV-V) stage gametocytes. The assay is described as above. The note with it: 0.5 µM; stage: late (IV-V) gametocyte; incubation 72 h. The method, boiled down: as §1
Take `COc1ccc(C2Sc3ccccc3N=C3C2=C(O)c2ccccc23)cc1` (stereo not drawn): the relative % inhibition was determined as 24%.
`COc1ccccc1CNC(=O)C1c2ccccc2C(=O)N(CC(C)C)C1c1cccs1` (stereo not drawn): the relative % inhibition is -10.4%.
The same measure, in the same setting: in the case of `CCC(C)NCC(O)(c1ccc(Cl)cc1)c1ccc(Cl)cc1` (stereo not drawn) it was 27.1%.
`CC(C)(C)c1ccc(C(=O)Nc2c3c(nn2-c2cccc(Cl)c2)CSC3)cc1`: the relative % inhibition was -5.32%.
Still for that read-out and setting: for `COc1ccc(-c2c(C)nn3c(N)c(C#N)cnc23)cc1OC` the value was 63.6%; for `COc1ccc(CCNC(=O)c2cc(S(=O)(=O)N3CC(C)CC(C)C3)ccc2Sc2ccc(F)cc2)cc1OC` (stereo not drawn), 17.9%.
The same measure, in the same setting: for `COc1ccc(N2CCN(C(CNC(=O)CC(C)(C)C)c3ccc4c(c3)OCO4)CC2)cc1` (stereo not drawn) the value was 42.2%; for `CCCCc1c(CCC)c(=N)c2ccccc2n1C`, 18.3%.
The same measure, in the same setting: in the case of `Cc1cc(Nc2cccc(F)c2)nc(NCc2ccccc2)n1` it was 24.1%; in that of `Cc1ccnc(NC(c2cccc(OCc3ccccc3)c2)c2ccc3cccnc3c2O)c1` (stereo not drawn), 9.51%.
Regarding `CCN(CC)c1cc(C)c2cc(NC(=O)c3cccc(OC)c3)ccc2n1`, the relative % inhibition was -0.167%.
As for `CC(C)=CCN1CCC(C(=O)Nc2ccc(-c3nc4ccccc4[nH]3)cc2)CC1`, the relative % inhibition stood at 16.4%.
On the same count and under the same terms, in the case of `Oc1c(CN2CCN(c3ccccc3F)CC2)cc(Br)c2cccnc12` it was 22.3%; in that of `COc1ccc2c(c1)OC(O)(C(F)(F)C(F)(F)F)CC2=O` (stereo not drawn), 8.91%; in that of `COc1ccc(Nc2cc(C)nc(NCc3ccccc3)n2)cc1`, -3.1%.
On the same count and under the same terms, for `COc1cccc(Nc2nc(N)c3ccccc3n2)c1` the value was 7.14%.
The same measure, in the same setting: for `CCCCCn1c(=N)n(CC(O)COc2cccc(C)c2)c2ccccc21` (stereo not drawn) the value was -3.63%; for `CCOc1ccc2nc(C)cc(Nc3ccc(Br)cc3)c2c1`, 14.7%; for `Cc1cccc(N2C(=O)C3C(C2=O)C2(c4ccccc4)C(=O)C3(c3ccccc3)C(c3ccc4c(c3)OCO4)=C2c2ccc3c(c2)OCO3)c1` (stereo not drawn), 24.7%.
Take `COc1ccccc1N1C(=N)SC(=Cc2ccc(OCc3ccccc3F)cc2)C1=O`: the relative % inhibition is 32.6%.
Still for that read-out and setting: for `Oc1c2c(nc3cc(-c4ccccc4)nn13)CCCC2` the value was -4.66%; for `CC(=O)Nc1nnc(SCc2c(C)cc(C(C)(C)C)cc2C)s1`, -4.86%; for `CCOc1ccccc1CNC(=O)C1c2ccccc2C(=O)N(CC(C)C)C1c1cccs1` (stereo not drawn), -4.49%.
With `CCN(CC)CCn1c(=N)n(CC(O)c2ccc(Cl)c(Cl)c2)c2ccccc21` (stereo not drawn), the relative % inhibition amounted to 19.3%.
The same measure, in the same setting: in the case of `CCN(CC)CCNc1ncnc2c1[nH]c1ccc(Cl)cc12` it was 2.71%; in that of `O=C(CSc1ccc2nnc(-c3cccc(F)c3)n2n1)Nc1ccc2c(c1)OCO2`, 19%; in that of `Cc1cc(C)cc(Nc2cc(C)nc3nc(C(F)(F)F)nn23)c1`, -4.65%.
Still for that read-out and setting: for `O=C(O)C1Cc2c([nH]c3ccccc23)C(c2ccc(Cl)cc2Cl)N1` (stereo not drawn) the value was 6.2%.
